Assay results as given in the supplement of paper PMC10515830.
Structures can show the parent of a compound that is named as a salt.

What was measured:
Details in all cases: 10 µM; exposure time 6 h
[1] = system: Danio rerio larvae (5 dpf); assay: difference in excitability vs DMSO (percentage points); higher = more excitable than DMSO
In short: (§1)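 Library compounds were tested at 10 µM final in 100 µL egg water on wild-type 5 dpf zebrafish larvae in 96-well plates for 6 h, with 48 larvae per compound. After 3 h, plates at 28.5 ℃ were imaged every 6 s during a 3-h run of moving lines and 100 ms, 400Hz tones. Behaviours were quantified by Z-LaP Tracker and reported as the compound mean less the vehicle control mean, in percentage points.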

[2] = system: Danio rerio larvae (5 dpf); assay: difference in startle response vs DMSO (percentage points); higher = stronger startle than DMSO
In short: as §1

[3] = system: Danio rerio larvae (5 dpf); assay: difference in activity during first hour vs DMSO (percentage points); higher = more activity than DMSO
In short: as §1

[4] = system: Danio rerio larvae (5 dpf); assay: difference in habituation to acoustic stimuli vs DMSO (percentage points); higher = more habituation than DMSO
In short: as §1

[5] = system: Danio rerio larvae (5 dpf); assay: difference in combined optomotor response to red, green and blue moving lines vs DMSO (percentage points); higher = stronger optomotor response than DMSO
In short: as §1

Row | SMILES | difference in excitability [1] | difference in startle response [2] | difference in activity during first hour [3] | difference in habituation to acoustic stimuli [4] | difference [5]
1 | CC(=O)N(O)CCCCCNC(=O)CCC(=O)N(O)CCCCCNC(=O)CCC(=O)N(O)CCCCCN [Deferoxamine (mesylate)] | 4.87 | -4.66 | 10.3 | -2.2 | 2.91
2 | CCN[C@H]1CN(CCCOC)S(=O)(=O)c2sc(S(N)(=O)=O)cc21 [Brinzolamide] | 2.16 | -4.77 | -5.26 | -5.35 | 1.28
3 | Cc1cccc(CN2CCN(C(c3ccccc3)c3ccc(Cl)cc3)CC2)c1 (stereo not given) [Meclizine (hydrochloride)] | 6.31 | -8.4 | 21.1 | -9.92 | -14.3
4 | CC(C)(C)NCC(O)c1ccc(O)c(CO)c1 (stereo not given) [Salbutamol (hydrochloride)] | 7.67 | -7.77 | 15.5 | -0.991 | 4.05
5 | CC[C@H]1OC(=O)[C@H](C)[C@@H](O[C@H]2C[C@@](C)(OC)[C@@H](O)[C@H](C)O2)[C@H](C)[C@@H](O[C@@H]2O[C@H](C)C[C@H](N(C)C)[C@H]2O)[C@](C)(O)C[C@@H](C)C(=O)[C@H](C)[C@@H](O)[C@]1(C)O [Erythromycin] | 4.99 | -6.73 | 13.1 | -0.584 | 9.53
6 | CC(=O)[C@@]1(O)CC[C@H]2[C@@H]3C[C@H](C)C4=CC(=O)C=C[C@]4(C)[C@@]3(F)[C@@H](O)C[C@@]21C [Fluorometholone] | 5.46 | 1.23 | -2.26 | 4.02 | 1.57
7 | CNS(=O)(=O)CCc1ccc2[nH]cc(C3CCN(C)CC3)c2c1 [Naratriptan (hydrochloride)] | 8.93 | 2.03 | -1.59 | 7.18 | -2.72
8 | CC(N)C12CC3CC(CC(C3)C1)C2 (stereo not given) [Rimantadine (hydrochloride)] | 3.64 | -0.673 | -3.58 | 3.17 | -3.34
9 | O=C(NCC1CCCCN1)c1cc(OCC(F)(F)F)ccc1OCC(F)(F)F (stereo not given) [Flecainide (acetate)] | 6.44 | -12.4 | -19.1 | -11 | -18.8
10 | OCCN1CCN(CCCN2c3ccccc3Sc3ccc(Cl)cc32)CC1 [Perphenazine] | 18.9 | -4.36 | 24 | -10.2 | 2.99
11 | Cn1nnc(-c2ccc(-c3ccc(N4C[C@H](COP(=O)(O)O)OC4=O)cc3F)cn2)n1 [Tedizolid Phosphate] | -1.24 | 8.42 | 3.68 | 2.23 | 0.136
12 | COC(=O)C1=C(C)NC(C)=C(C(=O)OCCN(C)Cc2ccccc2)C1c1cccc([N+](=O)[O-])c1 (stereo not given) [Nicardipine (hydrochloride)] | 7.46 | -1.35 | 14.3 | -16.5 | -6.14
13 | O=C1CN2Cc3c(ccc(Cl)c3Cl)N=C2N1 [Anagrelide (hydrochloride)] | 11.5 | -3.44 | -9.48 | 7.77 | 3.07
14 | CN(C)CCOC(C)(c1ccccc1)c1ccccn1 (stereo not given) [Doxylamine (succinate)] | 0.347 | -2.91 | 6.73 | 5.01 | 9.42
15 | CN(C)C(=N)NC(=N)N [Metformin (hydrochloride)] | -3.21 | 1.77 | -3.05 | -5.21 | -1.97
16 | Nc1nc(F)nc2c1ncn2[C@@H]1O[C@H](COP(=O)(O)O)[C@@H](O)[C@@H]1O [Fludarabine Phosphate] | 2.14 | -0.759 | 3.53 | -5.41 | 6.27
17 | CCCCCOC(=O)Nc1nc(=O)n([C@@H]2O[C@H](C)[C@@H](O)[C@H]2O)cc1F [Capecitabine] | -2.56 | -2.24 | -0.876 | -0.579 | -1.26
18 | CCCCC(C)(O)C/C=C/[C@H]1[C@H](O)CC(=O)[C@@H]1CCCCCCC(=O)OC (mixture of isomers) [Misoprostol] | 9.78 | 0.222 | -2.79 | 7.1 | -1.41
19 | C[C@@H]1CCN(C(=O)CC#N)C[C@@H]1N(C)c1ncnc2[nH]ccc12 | -2.24 | -4.49 | -6.58 | -6.59 | 6.98
20 | C=CC1=C(C(=O)O)N2C(=O)[C@@H](NC(=O)/C(=N\O)c3csc(N)n3)[C@H]2SC1 [Cefdinir] | 6.83 | 5.77 | 6.72 | -1.11 | 4.15
21 | CN(Cc1cnc2nc(N)nc(N)c2n1)c1ccc(C(=O)N[C@@H](CCC(=O)O)C(=O)O)cc1 [Methotrexate (hydrate)] | 9.03 | 7.54 | -9.02 | -0.271 | 3.11
22 | COC(=O)C1=C(C)NC(C)=C(C(=O)OCC(C)C)C1c1ccccc1[N+](=O)[O-] (stereo not given) [Nisoldipine] | 7.56 | -9.87 | 0.119 | -9.06 | -16.9
23 | Oc1c(Cl)cc(Cl)c(Cl)c1Cc1c(O)c(Cl)cc(Cl)c1Cl [Hexachlorophene] | 8.13 | -9.45 | -18.6 | -9.66 | -15.6
24 | CO[C@H]1/C=C/O[C@@]2(C)Oc3c(C)c(O)c4c(c3C2=O)C2=NC3(CCN(CC(C)C)CC3)NC2=C(NC(=O)/C(C)=C\C=C\[C@H](C)[C@H](O)[C@@H](C)[C@@H](O)[C@@H](C)[C@H](OC(C)=O)[C@@H]1C)C4=O [Rifabutin] | 10.6 | -5.26 | 2.31 | 3.31 | 3.55
